# Not all results are given here.
# aSyn 5UTR act = Activators via SNCA 5'UTR binding, MLPCN | alpha-synuclein 5'UTR reporter, activators screen | activity score, % (tested at 7.5 µM), hits read low | 300,000 compounds, 7.1% hits | AID 1814, 2009; in the data active = activity score below about -60%
# * = called active by the depositor.
SMILES,aSyn 5UTR act
CCOC(=O)c1c(CSc2ccc(CC)cc2)oc2ccc(O)c(CN(C)C)c12,65.6
COc1cc(C(=O)N/N=C/c2sccc2C)cc(OC)c1OC,114.1
c1ccc(-c2nnc(-c3ccncc3)nc2-c2ccccc2)cc1,-105.1*
CC(C)N=C1NN=C(c2cccs2)CS1,-99.9*
COc1ccc(/C=N/NC(=O)c2cccnc2)cc1COc1ccc([N+](=O)[O-])cc1,-74.9*
COc1ccc(OCCOc2ccc(C)nc2[N+](=O)[O-])cc1,-106.1*
O=C(Nc1nc(-c2ccco2)cs1)c1ccccc1,-180.6*
Cc1ccc(NC(=O)Nc2ccc3c(c2)OCO3)cc1F,-108.5*
COc1ccccc1NS(=O)(=O)c1cccc(C(=O)NC2CCN(Cc3ccccc3)CC2)c1,83.0
COc1cc(NC(=O)c2ccc3c(c2)OCO3)c2ncccc2c1,-66.5*
O=[N+]([O-])c1cccc(-c2nnc(-c3ccccc3F)o2)c1,-161.5*
O=C1C=C(c2cccs2)C[C@H](c2ccccc2)[C@H]1n1nnc([N+](=O)[O-])n1,71.2
O=C(c1ccc(Br)s1)N1CCc2ccccc2C1,-65.1*
Cn1c(COc2ccc(F)cc2)nc2ccccc21,-121.3*
CC(=O)c1coc2c1cc(O)c1ccccc12,-82.6*
O=C(/C=C/c1ccccc1)c1ccccn1,-134.9*
C/C(=N/NC(=O)c1ccc(C)s1)c1ccncc1,-87.4*
Cn1ccsc1=NC(=O)c1cccc(C#N)c1,-86.1*
CC(C)(C)N1C(=O)c2ccc(C(=O)Nc3ccc(O)cc3)cc2C1=O,-87.2*
O=C1C2=C(c3ccccc31)[N+](=O)C1CCCCC1N2[O-] (stereo unspecified),-72.6*
Cc1ccc(C(=O)/C=C/c2ccc3c(c2)OCCO3)c(O)c1,-181.1*
CN(C)C(=O)CCCc1nc(-c2ccc(Cl)cc2)no1,-110.6*
O=c1c(Cl)c(Cl)cnn1Cc1nnc(-c2ccc(Cl)cc2)o1,-179.2*
CCCCCOc1ccc(CSc2ncn[nH]2)cc1,-86.8*
